Compound activity: PubChem BioAssay, several laboratories
Most compounds without a hit are left out; they make up all but 28% or so of the library.
D1 mod – D1 dopamine receptor (human) allosteric modulation. P21728. HEK293 D1, CRE-luciferase, dopamine EC30 potentiation; actives deviate in either direction. B-score at 10 µM. hit rate 5.9% among 58,000. AID 641;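 active = luminescence count or its row- and column-corrected plate score outside the 99.7% band of the plate's sample wells, on either side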
Target sequence (P21728 whole entry, looked up): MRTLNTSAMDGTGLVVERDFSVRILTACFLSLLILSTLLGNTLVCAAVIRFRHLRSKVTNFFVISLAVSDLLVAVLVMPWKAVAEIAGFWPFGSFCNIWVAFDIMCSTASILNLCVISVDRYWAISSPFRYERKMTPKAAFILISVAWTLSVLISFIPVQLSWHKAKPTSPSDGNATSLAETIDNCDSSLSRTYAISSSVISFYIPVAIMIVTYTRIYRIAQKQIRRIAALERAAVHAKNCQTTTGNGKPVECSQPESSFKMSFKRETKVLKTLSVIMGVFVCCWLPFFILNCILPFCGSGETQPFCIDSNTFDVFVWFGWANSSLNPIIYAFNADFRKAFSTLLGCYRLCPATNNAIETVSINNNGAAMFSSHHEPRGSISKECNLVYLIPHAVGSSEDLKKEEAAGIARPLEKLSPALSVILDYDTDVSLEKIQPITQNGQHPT
CYP2C9 inh – human CYP2C9 inhibition | P11712 | CYP2C9 Supersomes, luciferin-H conversion, luminescence | inhibition, % at 5 µM | hit rate 20% among 96,000;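 active = blocking of liver enzyme CYP2C9 beyond about 50% at 5 µM, limit read from the data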
CYP2C9 act – activators of human CYP2C9; recombinant CYP2C9, luciferin-H conversion, luminescence; stronger effect = higher value; factor 1 = untreated enzyme, 0 = blocked; P11712; hit rate 1.4% among 96,000; AID 1024; activation factor at 5 µM;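 active = activation factor of 2 or more for CYP2C9 at a 5 µM dose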;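 note: 0 = sulfaphenazole-blocked wells and 1 = vehicle-only wells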
CYP2C19 activ – activators of human cytochrome P450 2C19. P33261. recombinant CYP2C19, luciferin-H EGE luminescence; stronger effect = higher value; 0 = fully inhibited enzyme, 1 = untreated enzyme. activation factor at 5 µM. 96,000 tested, under 10 active;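 active = activation factor of at least 2 at 5 µM in the primary screen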;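 note: 0 = wells with 2.5 mM tranylcypromine and 1 = vehicle-only wells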
CYP2C19 inhib – blocks human cytochrome P450 2C19. CYP2C19 Supersomes, luciferin-H EGE luminescence, 30 min. inhibition, % at 5 µM. hit rate 21% among 96,000. AID 778;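 active = CYP2C19 inhibition above a set limit at 5 µM in the primary screen, cut at about 50% in these data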;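 note: plate controls were negative control wells for no effect and 2.5 mM tranylcypromine positive control for full effect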
DAT uptake mod – changed human dopamine transporter uptake under cocaine IC80. Q01959. LLC-PK1 hDAT cells, [14C]-dopamine uptake with cocaine IC80; actives deviate in either direction. AID 449768. hit rate 1.3% among 110,000. B-score at 10 µM;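 active = Z score or B-score, a plate-position-corrected score, falls beyond the plate's 99.7% confidence bounds, in either direction; inactive = both scores lie inside the 99.7% bounds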;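 note: scored against the spread of the other compound wells on the same plate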
An asterisk follows results filed as active; . = no result shown.

SMILES	D1 mod	CYP2C9 inh	CYP2C9 act	CYP2C19 activ	CYP2C19 inhib	DAT uptake mod
O=C(NCc1ccco1)c1ccc(Cn2c(=O)c3ccccc3n(Cc3ccc(Cl)cc3)c2=O)cc1	.	86.2*	0.1	0.2	76.1*	0.899
COc1ccc(N)cc1C#N	0.505	-6.9	1.1	1.1	-6.8	-0.511
Cc1ccc(CC(=O)Nc2ccccc2N2CCOCC2)cc1C	.	83.2*	0.2	0.6	39.7	-1.33
c1ccc(-c2nn3c(-c4ccncc4)nnc3s2)nc1	0.995	.	.	.	.	.
CCCCc1nc(N2CCOCC2)c(C#N)c2c1CCCC2	.	49.1	0.5	0.7	30.3	0.876
O=c1c(Cc2ccc(F)cc2)c(O)ccn1Cc1ccc(Cl)cc1Cl	.	-6.8	1.1	1	3.9	-1.08
Cc1ccc(C)c2[nH]c(=O)c(CN(CCN3CCCC3)C(=O)Nc3cccc(Cl)c3)cc12	-0.643	12.2	0.9	0.8	19.5	-0.223
Cc1ccc2[nH]c3c(c2c1)CN(C(=O)CN1CCN(c2ccccc2F)CC1)CC3	0.542	52.9*	0.5	0.8	23.1	3.18
CCN(CC)S(=O)(=O)c1ccc(Cl)c(C(=O)OC)c1	-0.476	-112.8	2.1*	0.7	33.3	-0.0338
COc1ccc(S(=O)(=O)N[C@H](C(=O)O)C(C)C)cc1	-0.321	-9.9	1.1	1.2	-15.6	0.548
COc1ccc(C(=O)Nc2ccc3c(c2)OCCO3)cc1	.	.	.	.	.	-1.31
Cc1nc(SCn2nnc3ccccc3c2=O)nc(C)c1C	1.49	8.5	0.9	0.2	75.2*	-0.178
CCOC(=O)Cn1c(-c2ccccn2)nc2ccccc21	-0.548	0.7	1	0.5	51.2*	0.912
O=S(=O)(c1ccc(Cl)nc1)N1CCN(Cc2ccc3c(c2)OCO3)CC1	.	73.9*	0.3	0.4	63.4*	-0.454
CCCCCC1CC(CC#CCN2CCOCC2)C(=O)O1 (stereo unspecified)	-1.2	.	.	.	.	-0.00891
CC1=C(C(=O)NCCN2CCOCC2)C2(CCC(C)CC2)OC1=O (stereo unspecified)	0.48	10.3	0.9	0.7	26.0	-0.296
Cc1noc(C)c1COC(=O)Cc1ccc(Cl)cc1	0.337	55.4*	0.4	0.1	92.5*	0.48
COCCNC(=O)[C@H]1C[C@@H]1[C@H](NP(=O)(c1ccccc1)c1ccccc1)c1ccccc1	.	.	.	.	.	0.13
CCCOC(=O)NC(CC)COC(=O)Nc1cc(C)ccc1C (stereo unspecified)	-0.0653	24.6	0.8	0.3	69.9*	0.193
CC1CCCCN1CCNC(=O)CN1C(=O)COc2ccccc21 (stereo unspecified)	-3.51*	-7.6	1.1	1.1	-7.5	0.286
Nn1c(SCC(=O)NC(=O)NCc2ccco2)nnc1-c1ccc(OC(F)F)cc1	.	31.2	0.7	0.3	71.4*	.
COC(=O)[C@H]1[C@@H](C)N(Cc2ccccc2)C(=O)N[C@H]1c1cccc(C(F)(F)F)c1	.	.	.	.	.	-1.25
COC(=O)c1cc(NC(=O)c2ccc(Cn3cc(Cl)cn3)o2)cc(C(=O)OC)c1	-0.0344	89.4*	0.1	0.2	77.2*	-0.118
Cc1ccccc1NC(=O)COc1nsnc1N1CCOCC1	.	14.8	0.9	0.4	60.2*	0.674
Cc1ccsc1C(=O)NC(C)c1ccc2c(c1)OCO2 (stereo unspecified)	.	.	.	.	.	0.0332
SMILES	D1 mod	CYP2C9 inh	CYP2C9 act	CYP2C19 activ	CYP2C19 inhib	DAT uptake mod
COc1ccc([C@H](C)NC[C@H](O)c2ccc(O)c(NC=O)c2)cc1	.	.	.	.	.	-0.098
COC(=O)c1[nH]c2ccc(C)cc2c1NC(=O)Nc1ccc(OC)cc1	.	5.6	0.9	0.5	54.3*	-0.02
CCCn1c(=O)c(C(=O)Nc2nnc(C)s2)c(O)c2ccccc21	-0.616	.	.	.	.	.
CC(C)NS(=O)(=O)c1ccc(CCC(=O)Nc2cc(Cl)ccc2Oc2ccccc2)cc1	.	67.2*	0.3	0.6	45.0	0.877
O=C(c1ccc(C23CC4CC(CC(C4)C2)C3)o1)N1CCOCC1	4.53	-5.5	1.1	1	4.6	-0.0955
O=C(Cn1c(=O)oc2cc(S(=O)(=O)N3CCOCC3)ccc21)N1CCc2ccccc2C1	0.393	5.5	0.9	1.1	-14.2	0.644
COc1ccc(CCNC(=O)CSc2nnc(CNC(=O)c3ccco3)o2)cc1OC	0.0477	17.1	0.8	1.1	-6.9	-0.296
O=C(CCc1nc2ccccc2[nH]c1=O)OCC(=O)N1CCc2ccccc21	1.55	28.2	0.7	0.8	23.5	1.33
O=C(N[C@@H](Cc1ccc(O)cc1)C(=O)O)c1ccncc1	.	.	.	.	.	-0.0374
CCOCCCNC(=O)CN1C(=O)CSc2ccccc21	-0.353	.	.	.	.	.
S=c1[nH]nc(CSc2nc3ccccc3s2)o1	-0.576	-2.1	1	1.1	-11.8	0.631
Cc1cc(C(C)(C)C)oc1C(=O)N(CC(=O)NC1CCCC1)Cc1ccc(F)cc1	.	-8.6	1.1	0.7	29.8	0.884
CCOC(=O)C1C(=O)Nc2nc3ccccc3n2C1C(C)C (stereo unspecified)	0.519	0.9	1	0.9	5.7	0.0127
COc1ccc(NCc2nnc(SCC(=O)Nc3cccc(C)c3)o2)cc1	0.734	59.0*	0.4	0.3	71.6*	-0.0748
CC(NC(=O)c1cc(-c2ccc(Br)cc2)on1)c1ccccc1 (stereo unspecified)	-0.453	19.3	0.8	1	3.5	-1.99
O=C(c1cc2ccccc2oc1=O)N(Cc1cccs1)Cc1cccs1	.	.	.	.	.	-0.752
COc1cc(/C=N/N(C)c2ccccc2)ccc1O	.	74.3*	0.3	0.2	82.2*	-0.272
COc1ccccc1C1C(C(=O)NCc2ccccc2)=C(C)Nc2ncnn21 (stereo unspecified)	-0.163	9.4	0.9	0.9	12.8	0.00782
O=C(Nc1ccc(F)cc1)c1cccnc1N1CCCCC1	.	62.0*	0.4	0.2	75.1*	0.0171
CCOC(=O)c1sc(NCCNc2nc(C)c(C(=O)OCC)s2)nc1C	-0.648	20.6	0.8	1	-0.3	0.0328
COc1ccc(C2CC2/C(=N/OC(=O)c2cccs2)c2ccccc2)cc1 (stereo unspecified)	.	93.7*	0.1	0.3	71.0*	-0.363
COC(=O)c1cc2sc(Cl)cc2n1CC(=O)Nc1cccc(SC)c1	1.97	74.8*	0.3	0.6	44.0	-0.372
O=C(Nc1c2c(nn1-c1ccc(F)cc1)CS(=O)(=O)C2)C12CC3CC(CC(C3)C1)C2	-2.55	12.6	0.9	0.9	13.5	.
CCOc1ccc(-c2n[nH]c(C)c2Oc2ccccc2OC)c(O)c1	0.16	89.3*	0.1	0	98.8*	0.519
COc1ccc(NC(=O)c2ccco2)cc1NC(=O)c1cccc(OC(C)C)c1	2.23	44.0	0.6	0.4	63.7*	2.58
Cn1cc(S(=O)(=O)CC(=O)N2CCc3ccccc32)c2ccccc21	0.576	42.0	0.6	0.3	66.9*	-0.562
